Shown are actives, neighbours in structure and some others; about 21% of the full set was active somewhere.
NS1 function inh: blocks influenza NS1 protein function | Potency, µM (series often up to 46.1 µM), inactives show at the top dose activity, positive = more growth | 270,000 compounds, 0.4% hits; calls by dose curve; also: potency is read from the fitted curve at half-maximal effect; actives are rising curves; nearly all actives have a fitted effect of over 50% in size
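Recovery from NS1-induced slow growth read by OD600 in budding yeast switched to galactose assay medium (pH 6.0, -URA) at 1:100 dilution. Compound 23 nl per well; the matching strain lacking NS1 serves as control.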
Sm TGR inh: blocks Schistosoma mansoni thioredoxin glutathione reductase. purified TGR, DTNB reduction, TNB absorbance 405 nm. Potency, µM (series often up to 114 µM), inactives show at the top dose activity change, negative = inhibition, actives largely listed as inhibitors. 360,000 compounds, 3% hits. AID 485364; also: potency is read from the fitted curve at half-maximal effect; % is scaled to controls: 0 for no effect and ±100 for the full control effect; nearly all actives have a fitted effect of over 60% in size
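First, TGR (20 nM dispensed) and NADPH were mixed with compound. Second, a 15 min room-temperature incubation followed. Third, further NADPH and then DTNB were added to start the reaction. Finally, TNB absorbance was monitored kinetically.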
Pf growth 48h: P. falciparum growth inhibition at 48 hours (one generation). Potency, µM (series often up to 28.7 µM), without a hit: top-dose activity change, negative = inhibition, usual class: inhibitors. P. falciparum luciferase growth in erythrocytes, 48 h. 310,000 compounds, 5.9% hits; also: potency is read from the fitted curve at half-maximal effect; % is scaled to controls: 0 for no effect and ±100 for the full control effect
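Here the parasites carry a stable luciferase gene and grow inside erythrocytes in Albumax-based RPMI medium with compound for one erythrocytic cycle. Activity is scored as loss of luminescent signal.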
CHX counter: affects cycloheximide protein synthesis inhibition readout, counter-screen. cell reporter, cycloheximide protein synthesis inhibition counterscreen. max response, %. 300,000 compounds, 12% hits. AID 2314; in the data active = max response mostly above about 13%, no sharp cut-off; inactive = mostly below about 14%; also: read at 38.3 µM for the half of the compounds with a filed dose; 0% is about no effect
Shiga toxin inh: Shiga toxin inhibition; AID 2315; 290,000 compounds, 9.2% hits; Vero cells, Shiga toxin protein synthesis inhibition reporter; inhibition, % at 38.7 µM; in the data active = inhibition mostly above about 28%, no sharp cut-off; inactive = mostly below about 43%; also: 0% is about no effect
Pf growth 96h: P. falciparum growth inhibition at 96 hours | P. falciparum luciferase reporter growth, 96 h | Potency, µM (titrated, usually from 28.7 µM), inactives show at the highest dose activity change, negative = inhibition, hits mostly inhibitors | 320,000 compounds, 6.9% hits | AID 504834; also: potency is read from the fitted curve at half-maximal effect; % is scaled to controls: 0 for no effect and ±100 for the full control effect
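Infected RBCs, 2% Hct / 0.05% parasitemia final; luciferase-reporter P. falciparum; cpd 96 h, 37 C, 5% CO2; luciferase detection reagent; luminescence.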
* marks the source's active call; other numbers are inactive results; i = inactive; ? = inconclusive; / = no result shown; [ ] = another dose, or the depositor's remark. Unless noted, calls follow the shape of the dose curve; as a rule, active = well fitted curve in the direction sought with a large enough effect; inconclusive = small, poorly fitted or top-dose-only effect, or another doubt; inactive = no such curve, though single readings can be large; an effect the other way counts as inactive or inconclusive.

SMILES	NS1 function inh	Sm TGR inh	Pf growth 48h	CHX counter	Shiga toxin inh	Pf growth 96h
CC1CCN(S(=O)(=O)c2ccc3c(c2)N(CC(=O)NCCN(C)C)C(=O)CS3)CC1	/	-16%	/	/	/	/
O=C(N/N=C/c1cccs1)c1ccc2nc[nH]c2c1	/	-2%	81%	20	49	16%
COc1ccc(-c2nnc(SCC(=O)N3CCCC3)o2)cc1	6%	0%	83%	33*	67*	-18%
CCOC(=O)c1ccc(N2Cc3ccccc3C2=NC(=O)c2cccs2)cc1	3%	-5%	?	9	17	?
CCOc1cc(/C=N/N=C(\N)c2nonc2N)cc(Br)c1OCc1cccc2ccccc12	2%	1%	-2%	-2	-11	/
O=C1CCC(=O)N1OCCCOc1ccc2c(c1)CCC2	-10%	-17%	-8%	10*	0	/
Cc1ccc(/C=c2\sc3n(c2=O)CN(c2ccc(Br)cc2)CN=3)o1	2%	13µM*	14%	-3	-3	?
CC(C)N(Cc1ccccc1)C(=O)COC(=O)C1CCN(c2ccc(C(F)(F)F)cn2)CC1	/	?	0%	/	/	0%
O=C(Nc1ccccc1)OCc1ccccn1	-6%	4%	89%	26*	57*	284%
Cc1cccc(OCC(=O)Nc2ccc(OCc3cc(=O)n4cc(C)ccc4n3)cc2)c1	/	4%	/	/	/	/
Cc1ccc2c(c1)c1c3n2CCN(CC(O)CNC(C)C)C3CCC1 (centres undefined)	2%	42%	?	-4	-7	13µM*
Cc1ccc(S(=O)(=O)NC2CCCC2)cc1C	9%	-7%	/	1	-7	0%
Nc1nnc(/C=C/c2cccc([N+](=O)[O-])c2)s1	5%	-2%	89%	42*	29	-3%
CC1(C)Cc2c(sc3c2c(=N)n(Cc2ccco2)c(=O)n3CC(=O)Nc2cccc(Cl)c2)CO1	?	-36%	?	12	-9	10µM*
Cc1nc(NC(=O)c2cnccn2)ccc1Br	1%	5%	236%	43*	107*	75%
Cc1cc(NC(=O)NC(=O)c2ccccc2F)no1	-5%	5%	149%	32*	77*	171%
O=C(CNC(=O)c1cccs1)N/N=C/c1cccc(Cl)c1	7%	5%	31%	11	7	?
CSc1ncc(CN2CCN(C3CCCCC3)C(CCO)C2)cn1 (centres undefined)	3%	7%	5%	2	3	?
COc1cc(OC)cc(-c2nnc(SCC(=O)N3CCC(C)CC3)o2)c1	/	2%	/	/	/	/
CCOc1ccc(C(=O)Nc2ccc(C(=O)N3CCOCC3)cc2)c(OCC)c1	5%	-26%	-5%	-2	-24	41%
Cc1c(C#N)c2ccccc2n1CC(=O)O	10%	0%	5%	8	6	-29%
COC(=O)C(=Cc1ccc(OCc2ccc([N+](=O)[O-])cc2)c(OC)c1)C(=O)OC	-1%	-33%	?	24*	42*	-2%
CN1C(=O)c2oc3ccccc3c(=O)c2C1c1ccncc1 (centres undefined)	-13%	45µM*	10%	-1	21	4%
O=C(O)CCC(=O)N1N=C(c2ccccc2)CC1c1ccc2c(c1)OCO2 (centres undefined)	-2%	2%	-4%	9	17	?
O=C(CCCCCC(=O)N(CCO)CCO)N(CCO)CCO	-11%	-2%	13µM*	-1	-3	/
SMILES	NS1 function inh	Sm TGR inh	Pf growth 48h	CHX counter	Shiga toxin inh	Pf growth 96h
CC(C)(C)OC(=O)CNC(=O)c1[nH]cnc1C(=O)N[C@@H](Cc1ccccc1)C(=O)OC(C)(C)C	-6%	1%	?	-8	-4	?
COc1ccc(NC(=O)CN(C)C(=O)c2ccc3c(c2)OCCO3)cc1	/	-7%	12%	/	/	-8%
Cc1cc(C)c(N(Cc2ccccc2)S(=O)(=O)c2ccc(OCCNC(=O)c3cc4ccccc4o3)cc2)c(C(=O)NO)c1	/	/	/	-8	-3	/
Cc1snc2sc(C(=O)c3ccc(F)cc3)c(N)c12	-5%	-10%	9%	26*	77*	94%
COn1c(-c2ccc(Cl)cc2)nc2ncccc21	-7%	1%	59%	49*	60*	62%
Cc1nc2c(n1C1CCCCC1)C(=O)c1ccccc1C2=O	15%	0%	1.9µM*	-3	20	1.3µM*
CCc1ccc(-c2nc(SCC(=O)N(CC)C3CCS(=O)(=O)C3)n[nH]2)cc1 (centres undefined)	/	-2%	19%	/	/	8%
Cc1ccc(-c2nnc(Oc3cccc(C)c3)c3ccccc23)cc1	3%	-7%	16%	5	-8	36%
CCCOC(=O)C1=C(C)NC2=C(C(=O)CCC2)C1c1cc(OC)ccc1OC (centres undefined)	-5%	-19%	-15%	1	-13	5%
COc1ccc(/C=N/NC(=O)CCn2nc(C)cc2C)cc1	-1%	11%	23%	3	13	1%
CCn1c(CNc2nc(-c3ccccc3)cs2)nnc1SCC(=O)NCc1ccco1	10%	?	?	-1	18	?
CCOC(=O)N1CCC(NC(=O)Cn2nc(-c3ccccc3)ccc2=O)CC1	-3%	4%	-6%	-3	-7	9.3µM*
CC(=O)NN1C(=O)c2ccccc2NC1c1ccc([N+](=O)[O-])o1 (centres undefined)	/	40µM*	-1%	15	32	25%
CCCCCOP(=O)(OCCCCC)C1(NS(=O)(=O)c2ccccc2)C=CC(=O)c2ccccc21 (centres undefined)	6%	?	9.3µM*	-4	-22	7.4µM*
Cc1c(C(=O)NCc2ccc(F)cc2)c(-c2ccccc2)nn1-c1ccccc1	6%	-7%	/	-4	-6	5.9µM*
CCn1c(C)nc2cc(C#N)ccc21	/	44%	20%	5	1	34%
COc1ccc(C(=O)Nc2ccc(NC(C)=O)cc2)cc1S(=O)(=O)N1CCCC1	/	-16%	?	/	/	?
Cc1ccccc1CN(C)C(=O)COC(=O)CSc1ccc([N+](=O)[O-])cc1	/	1%	?	/	/	2%
COC(=O)c1ccc(NC(=O)Cc2coc3cc(C)ccc23)cc1	/	1%	/	/	/	/
COC(=O)c1sccc1-c1ccc(C(N)=O)o1	-6%	50µM*	-4%	-3	10	5%
O=C(Nc1ccccc1)C1=C[C@@H](c2ccc(Br)cc2)C[C@@H](OCc2ccc(CO)cc2)O1	8%	0%	?	46*	86*	?
CN(C)C(CNC(=O)c1ccc2ccccc2c1)c1ccco1 (centres undefined)	/	16%	27%	32*	77*	50%
Cn1c(SCC(=O)N2c3ccccc3Sc3ccc(Cl)cc32)nnc1-c1ccco1	-39%	-27%	9.3µM*	1	-2	1.5µM*
Cc1cc(Cl)cc(C)c1OCCCCCn1ccnc1	-40%	-11%	?	-2	-13	0%
Cn1cc(P(=S)(N2CCOCC2)N2CCOCC2)cc1P(=S)(N1CCOCC1)N1CCOCC1	3%	-1%	0%	-1	-11	-11%
NC(=O)COC(=O)CCSc1ccc(Cl)cc1	0%	-29%	2%	-1	-8	-38%[5.75 µM]
